# Compound activity as filed in PubChem.
# In the library only some 1.1% were active in any assay of this set; here they are far more common.
# KCNH2 3.1 inh: blocks the human KCNH2 3.1 channel isoform | U2OS KCNH2 3.1, thallium flux FluxOr; active compounds read low | 0.95% of 340,000 active | activity change, % (tested at about 1.8 µM);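 active = maximum activity change below -70%; inconclusive = maximum activity change from -70% to -50%; inactive = maximum activity change above -50%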;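 note: thallium influx rate constant from kinetic fluorescence after stimulation buffer; % is set by controls: 0 for no effect and ±100 for the full control effect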
#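 Measured as rate of thallium-driven FluxOr signal in transduced U2OS cells carrying the 3.1 channel, read kinetically for 2 min upon stimulation; values are rate constants scaled to DMSO control wells.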
# Menin MLL FP FL: displaces fluorescein MLL peptide from human menin; AID 1766; FP activity change, % at 61.4 µM; 290,000 tested, under 10 active; Fluorescence polarization, fluorescein-MLL peptide displacement from menin; active = well fitted curve in the direction sought with a large enough effect in the polarisation, not every such curve was filed as active; inconclusive = small, poorly fitted or top-dose-only effect, or effect the other way, or a change in a side signal; inactive = no such curve, though single readings can be large or run the other way; the % refers to the polarisation; note: % of control where 0% means no effect
# CXXC DNA block: MLL CXXC-DNA interaction inhibition; Q03164; MLL-CXXC / FITC-HOXA9 DNA fluorescence polarization; Potency, µM (top dose mostly 115 µM), inactives show top-dose activity change, negative = inhibition, most hits filed as inhibitors; 0.037% of 290,000 active; active = well fitted inhibition curve with a large enough effect in the polarisation, with a control signal flat, not every such curve was filed as active; inconclusive = small, poorly fitted or top-dose-only effect, or effect the other way, or a change in a side signal; inactive = no such curve, though single readings can be large or run the other way; the % refers to the polarisation; note: potency is the fitted concentration of half-maximal effect
#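 Fluorescence polarization: 7 uM MLL-CXXC (stock) preincubated 5 min with compounds, then 50 nM fluorescein-HOX-A9 DNA (stock) added; 30 min ambient. Buffer 50 mM Tris-HCl pH 7.5, 50 mM NaCl, 1 mM DTT, 0.05% BSA.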
# Menin MLL FP TR: inhibitors of human menin-MLL interaction, mutant MLL peptide; Menin + Texas Red MLL mutant peptide, fluorescence polarization; AID 1768; Potency, µM (top dose mostly 61.6 µM), without a hit: at the top dose FP activity change, negative = inhibition, most hits filed as inhibitors; O00255; 0.23% of 270,000 active; active = well fitted inhibition curve with a large enough effect in the polarisation, with a control signal flat, not every such curve was filed as active; inconclusive = small, poorly fitted or top-dose-only effect, or effect the other way, or a change in a side signal; inactive = no such curve, though single readings can be large or run the other way; the % refers to the polarisation; note: potency is the fitted concentration of half-maximal effect; % of control where 0% means no effect
# Target sequence (O00255 whole entry, looked up): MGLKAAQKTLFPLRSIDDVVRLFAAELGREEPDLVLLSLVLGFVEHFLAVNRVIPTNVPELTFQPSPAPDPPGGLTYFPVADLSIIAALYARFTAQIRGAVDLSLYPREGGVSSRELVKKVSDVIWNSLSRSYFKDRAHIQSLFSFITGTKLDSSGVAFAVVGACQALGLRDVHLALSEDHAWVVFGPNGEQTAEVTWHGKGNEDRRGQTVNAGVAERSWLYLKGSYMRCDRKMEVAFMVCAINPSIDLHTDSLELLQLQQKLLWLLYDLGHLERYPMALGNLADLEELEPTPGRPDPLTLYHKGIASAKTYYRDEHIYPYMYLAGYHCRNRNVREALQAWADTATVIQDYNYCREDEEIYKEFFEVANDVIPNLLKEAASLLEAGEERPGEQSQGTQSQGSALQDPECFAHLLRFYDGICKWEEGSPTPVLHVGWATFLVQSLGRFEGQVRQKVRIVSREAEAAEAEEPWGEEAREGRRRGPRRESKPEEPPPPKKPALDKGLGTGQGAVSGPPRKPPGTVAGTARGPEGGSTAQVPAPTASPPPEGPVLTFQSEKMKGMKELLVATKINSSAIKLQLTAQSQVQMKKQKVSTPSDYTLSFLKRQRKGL
# hERG WT inh: inhibitors of human wildtype KCNH2 potassium channel | 0.37% of 340,000 active | activity change, % at 1.84 µM | U2OS, BacMam KCNH2, thallium flux FluxOr; active compounds read low | Q12809;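 active = maximum activity change below -70%; inconclusive = maximum activity change between -70% and -50%; inactive = maximum activity change above -50%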; note: % is set by controls: 0 for no effect and ±100 for the full control effect
#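 U2OS cells were transduced with wild-type KCNH2 virus (2.03 x 10^8 / mL) for 4 h at room temperature, then cultured overnight at 37 C. Thallium flux was read with FluxOr dye. Rate constants were normalized to DMSO controls.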
# * hit, by the source's call; ? = inconclusive; · = no result shown; + = active, no number; [ ] = dose if it differs, or a comment.
SMILES,KCNH2 3.1 inh,Menin MLL FP FL,CXXC DNA block,Menin MLL FP TR,hERG WT inh
Cc1cc(C)n(-c2nc3ccccc3n3cnnc23)n1,-102.5*,2.8,-14.0%,-4.0%,3.0
Cc1cccc(/C(N)=N/OC(=O)c2ccc3c(c2)OCO3)c1,-5.0,-1.4,?,-4.1%,-104.7*
CC(C)c1ccc(NC(=O)c2ccc3c(c2)C(=O)N(Cc2cccnc2)C3=O)cc1,1.6,0.0,-0.9%,5.9%,-19.4
COc1cc(/C=N/NC(=O)C2c3ccccc3Oc3ccccc32)ccc1O,13.7,1.7,7.1%,2.82µM*,0.8
O=C(COc1ccc(-c2ccccc2)cc1)N1CCN(S(=O)(=O)Cc2ccccc2)CC1,-74.8*,1.5,-9.1%,-10.0%,-3.4
CN(C)CCNC(=O)c1cc2c(s1)-c1ccc(Cl)cc1SC2,-80.5*,5.0,9.9%,?,-112.9*
CCN1/C(=C/C=C/c2oc3ccc(-c4ccccc4)cc3[n+]2CC)Oc2ccc(-c3ccccc3)cc21,-160.3*,?,?,?,-95.9*
COc1cccc(CNC(=O)C2CCN(c3nn4c(=O)cc(C)nc4s3)CC2)c1,14.7,-1.0,0.0%,?,7.3
C/C(=N\NC(=O)c1ccccc1-n1cccc1)C1CC1,-75.7*,7.2,12.7%,-12.6%,-4.2
Oc1ccc(Nc2nc(-c3ccccc3O)nc3ccccc23)cc1,-118.4*,1.0,19.6%,?,13.4
CC(=O)c1ccc(NC(=O)CN2CCN(CC(=O)Nc3ccc(C(C)=O)cc3)CC2)cc1,-102.0*,-3.6,-0.4%,-26.0%,5.7
CN(C)CCN(C(=O)/C=C/c1cccs1)c1nc2ccc(F)cc2s1,?,5.4,16.9%,1.4%,-7.9
C[N+](C)(C)CCC(=O)c1cccc2ccccc12,·,2.9,26.6%,?,·
Cc1cccc(/C=N/n2c(-c3ccncc3)n[nH]c2=S)c1,-70.3*,7.7,5.2%,2.7%,-2.8
C[C@H](N)C(=O)NCC(=O)N[C@H]1CSSC[C@@H](C(=O)O)NC(=O)[C@H](CO)NC(=O)[C@H]([C@@H](C)O)NC(=O)[C@H](Cc2ccccc2)NC(=O)[C@H]([C@@H](C)O)NC(=O)[C@H](CCCCN)NC(=O)[C@H](Cc2c[nH]c3ccccc23)NC(=O)[C@H](Cc2ccccc2)NC(=O)[C@H](Cc2ccccc2)NC(=O)[C@H](CC(N)=O)NC(=O)[C@H](CCCCN)NC1=O,·,·,·,-24.0%,·
Cc1cc(C(=O)CCC(=O)Nc2ncccc2O)c(C)s1,4.8,·,·,·,-0.7
COc1ccc(Cn2ccnc2SCC(=O)Nc2ccc(F)cc2F)cc1,-5.0,·,·,·,-1.6
COc1ccc(C(=O)N/N=C\C(C)=C\c2ccccc2)cc1OC,-98.4*,·,·,·,1.7
COc1ccccc1C(=O)Nc1ccc(C(=O)/C=C/c2cccs2)cc1,-82.6*,4.9,15.1%,25.2%,64.6
CCC(=O)O[C@@H](OP(=O)(CCCCc1ccccc1)CC(=O)N1C[C@H](C2CCCCC2)C[C@H]1C(=O)O)C(C)C (stereo partly drawn),·,0.6,-9.0%,-1.1%,·
CCOc1nc(Nc2ccc(F)cc2)nc(N2CCN(c3ccc(OC)cc3)CC2)n1,?,2.8,15.0%,-1.1%,-3.5
CCOC(=O)CSc1nc2ccccc2c(=O)n1Cc1ccco1,0.2,-0.1,-4.5%,3.0%,3.0
COc1ccc(CC(=O)NC(C)c2nnc(SCC(=O)Nc3ccccc3F)n2C)cc1 (stereo not drawn),21.2,0.6,13.7%,1.8%,18.1
CC(C)[C@H](NC(=O)OC(C)(C)C)[C@@H](O)CC(=O)OC(C)(C)C,·,1.9[11.7 µM],·,-1.6%[11.7 µM],·
O=C(NNC(=O)c1ccccc1O)c1cccc(Br)c1,-80.7*,-0.5,9.6%,-2.5%,3.3
SMILES,KCNH2 3.1 inh,Menin MLL FP FL,CXXC DNA block,Menin MLL FP TR,hERG WT inh
COc1cc(CN2CCC(Oc3cc(C(=O)NC4CC4)ccc3OC)CC2)cc(OC)c1,-28.2,·,5.5%,·,-17.9
Oc1cccc(Nc2c3ccccc3nc3ccccc23)c1,-14.4,-28.2,2.9%,31.6µM*,19.1
Cc1ccc(N(C(=O)CNC(=O)c2ccco2)C(C(=O)NC2CCCCC2)c2ccncc2)c(C)c1 (stereo not drawn),6.7,·,0.5%,·,-5.8
O=[N+]([O-])c1ccc2c(c1)C(O)n1ncnc1S2 (stereo not drawn),-83.8*,-1.9,12.7%,0.8%,-9.8
c1ccc(C(c2ccccc2)c2noc(CN3CCN(C4CCCC4)CC3)n2)cc1,-29.6,0.9,3.4%,-5.5%,17.9
CCOC(=O)C1CCCN(C(=O)Nc2ccccc2)C1 (stereo not drawn),-73.0*,1.0,2.8%,-8.5%,5.1
Cc1c(NC2=NC(C)(C)Cc3ccccc32)c(=O)n(-c2ccccc2)n1C,-18.5,2.8,9.6%,-0.9%,13.2
COc1ccc(CN2C(=O)c3cccnc3C2Nc2cc(Cl)ccc2OC)cc1 (stereo not drawn),-9.3,3.3,2.6%,-7.4%,2.7
CS(=O)(=O)Nc1cccc(-c2cc(NCc3ccccc3)ncn2)c1,·,4.1,·,0.9%,·
CC(=O)c1sccc1NC(=O)CC(C)(C)CC(=O)O,9.8,-1.5,-1.2%,·,2.5
CCCCC(=O)Nc1ccc(C(=O)NNC(=O)c2ccco2)cc1,-12.6,5.5,-0.4%,1.5%,-153.7*
COc1ccc(N2CCN(CC(O)COC(c3ccccc3)c3ccccc3)CC2)cc1 (stereo not drawn),-104.9*,0.4,7.5%,-11.0%,?
Oc1ccc2ccccc2c1C=Nc1ccc(Cl)cn1,-114.1*,3.7,?,24.3%,4.5
C=C1CC2C3C=C(C)C4=CC(=O)CCC4(C)C3CCC2(C)[C@@]1(OC(C)=O)C(C)=O (stereo partly drawn),·,0.5,3.4%,-6.2%,·
O=S(=O)(c1ccc(Br)cc1)N1CCN(c2ccc3nnc(-c4ccccc4)n3n2)CC1,-90.9*,0.7,23.6%,-6.6%,-14.2
